# Laboratory results reported in the supplement of paper PMC11732987, “Enantioselective OTUD7B fragment discovery through chemoproteomics screening and high-throughput optimisation” (Communications Chemistry, 2025).
# Values without a mark were called inactive.
# How the values were obtained:
# Assay in all cases: log2 ratio of Biotin-Ahx-Ub-VS probe labelling (fragment/DMSO); higher = less target engagement (more negative = stronger competition), active = hit call of the paper (q ≤ 0.05, log2 ratio ≤ -1)
# Settings in all cases: compound concentration: 200 uM; treatment time: 3 h
# OTUD6B = target: T1, OTUD6B (UniProt Q8N6M0)
# T1 sequence (whole entry): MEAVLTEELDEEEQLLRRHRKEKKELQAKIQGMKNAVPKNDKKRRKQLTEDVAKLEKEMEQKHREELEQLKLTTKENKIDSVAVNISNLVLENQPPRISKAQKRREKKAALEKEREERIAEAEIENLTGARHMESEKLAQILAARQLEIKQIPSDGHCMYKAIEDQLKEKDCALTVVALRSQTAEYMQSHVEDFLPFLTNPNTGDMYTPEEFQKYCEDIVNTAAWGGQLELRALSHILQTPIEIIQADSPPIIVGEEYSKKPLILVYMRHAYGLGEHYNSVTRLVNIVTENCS
# Outline: (§1)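 Average log2 ratios of fragment over vehicle were obtained by unpaired t-test from global-median-normalised Spectronaut label-free quantities. Proteins with ≥2 unique peptides were included. HEK293T lysate (495 µg per sample) was treated in triplicate with fragment at 200 µM or vehicle for 3 h, then with Biotin-Ahx-Ub-VS at 0.5 µM final for 1 h, and labelled DUBs were NeutrAvidin-enriched and run by diaPASEF LC-MS/MS.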
# OTUD7B = target: T2, OTUD7B (UniProt Q6GQQ9)
# T2 sequence (whole entry): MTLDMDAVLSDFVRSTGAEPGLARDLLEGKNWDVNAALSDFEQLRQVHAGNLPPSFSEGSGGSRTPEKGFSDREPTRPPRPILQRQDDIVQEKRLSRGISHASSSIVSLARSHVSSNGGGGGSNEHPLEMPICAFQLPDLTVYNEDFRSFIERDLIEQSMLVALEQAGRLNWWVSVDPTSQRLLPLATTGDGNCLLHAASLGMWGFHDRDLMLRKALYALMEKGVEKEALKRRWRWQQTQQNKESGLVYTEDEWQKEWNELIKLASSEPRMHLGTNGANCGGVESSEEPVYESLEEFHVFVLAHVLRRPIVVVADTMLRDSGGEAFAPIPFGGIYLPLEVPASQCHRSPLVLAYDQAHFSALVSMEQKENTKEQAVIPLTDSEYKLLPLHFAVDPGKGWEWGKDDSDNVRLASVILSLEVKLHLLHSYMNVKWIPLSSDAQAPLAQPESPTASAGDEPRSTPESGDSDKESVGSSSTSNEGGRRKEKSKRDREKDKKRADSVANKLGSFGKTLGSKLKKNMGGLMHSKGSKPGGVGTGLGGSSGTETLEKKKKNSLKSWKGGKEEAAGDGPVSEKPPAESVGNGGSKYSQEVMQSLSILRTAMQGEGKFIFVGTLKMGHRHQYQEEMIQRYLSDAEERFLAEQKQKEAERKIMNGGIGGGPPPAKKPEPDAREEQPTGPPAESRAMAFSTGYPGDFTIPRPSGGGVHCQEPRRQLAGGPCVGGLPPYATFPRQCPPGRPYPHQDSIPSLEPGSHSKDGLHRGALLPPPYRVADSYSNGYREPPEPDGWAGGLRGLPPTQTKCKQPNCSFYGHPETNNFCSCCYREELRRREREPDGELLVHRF
# Outline: as §1
# PRPF8 = PRPF8 (UniProt Q6P2Q9)
# Outline: as §1
# PSMD7 = target: T3, PSMD7 (UniProt P51665)
# T3 sequence (whole entry): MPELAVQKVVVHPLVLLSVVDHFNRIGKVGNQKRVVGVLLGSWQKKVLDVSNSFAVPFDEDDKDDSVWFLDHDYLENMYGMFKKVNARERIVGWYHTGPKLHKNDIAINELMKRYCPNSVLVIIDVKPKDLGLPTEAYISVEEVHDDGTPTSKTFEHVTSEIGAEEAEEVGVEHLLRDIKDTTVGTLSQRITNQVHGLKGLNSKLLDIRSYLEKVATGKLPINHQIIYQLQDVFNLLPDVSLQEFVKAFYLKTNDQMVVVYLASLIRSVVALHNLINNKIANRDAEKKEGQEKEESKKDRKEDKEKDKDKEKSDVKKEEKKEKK
# Outline: as §1
# UCHL1 = UCHL1 (UniProt P09936)
# Outline: as §1
# UCHL3 = target: T4, UCHL3 (UniProt P15374)
# T4 sequence (whole entry): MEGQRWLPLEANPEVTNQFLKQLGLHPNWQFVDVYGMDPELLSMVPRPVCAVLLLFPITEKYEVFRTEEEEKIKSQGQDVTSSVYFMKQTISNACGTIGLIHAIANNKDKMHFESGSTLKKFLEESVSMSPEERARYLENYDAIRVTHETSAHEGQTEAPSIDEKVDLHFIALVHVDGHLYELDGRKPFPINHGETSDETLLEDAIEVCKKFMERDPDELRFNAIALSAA
# Outline: as §1
# UCHL5 = target: T5, UCHL5 (UniProt Q9Y5K5)
# T5 sequence (whole entry): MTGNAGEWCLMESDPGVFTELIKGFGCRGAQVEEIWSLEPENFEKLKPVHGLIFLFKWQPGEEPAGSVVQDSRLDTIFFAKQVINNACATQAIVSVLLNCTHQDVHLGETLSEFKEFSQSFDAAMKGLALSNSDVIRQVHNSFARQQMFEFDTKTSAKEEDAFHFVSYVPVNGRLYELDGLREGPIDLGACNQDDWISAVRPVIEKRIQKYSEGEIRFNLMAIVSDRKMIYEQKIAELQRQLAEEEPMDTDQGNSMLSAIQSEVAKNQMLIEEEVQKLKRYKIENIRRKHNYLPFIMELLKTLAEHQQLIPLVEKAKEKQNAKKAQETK
# Outline: as §1
# USP10 = USP10 (UniProt Q14694)
# Outline: as §1
# USP15 = target: T6, USP15 (UniProt Q9Y4E8)
# T6 sequence (whole entry): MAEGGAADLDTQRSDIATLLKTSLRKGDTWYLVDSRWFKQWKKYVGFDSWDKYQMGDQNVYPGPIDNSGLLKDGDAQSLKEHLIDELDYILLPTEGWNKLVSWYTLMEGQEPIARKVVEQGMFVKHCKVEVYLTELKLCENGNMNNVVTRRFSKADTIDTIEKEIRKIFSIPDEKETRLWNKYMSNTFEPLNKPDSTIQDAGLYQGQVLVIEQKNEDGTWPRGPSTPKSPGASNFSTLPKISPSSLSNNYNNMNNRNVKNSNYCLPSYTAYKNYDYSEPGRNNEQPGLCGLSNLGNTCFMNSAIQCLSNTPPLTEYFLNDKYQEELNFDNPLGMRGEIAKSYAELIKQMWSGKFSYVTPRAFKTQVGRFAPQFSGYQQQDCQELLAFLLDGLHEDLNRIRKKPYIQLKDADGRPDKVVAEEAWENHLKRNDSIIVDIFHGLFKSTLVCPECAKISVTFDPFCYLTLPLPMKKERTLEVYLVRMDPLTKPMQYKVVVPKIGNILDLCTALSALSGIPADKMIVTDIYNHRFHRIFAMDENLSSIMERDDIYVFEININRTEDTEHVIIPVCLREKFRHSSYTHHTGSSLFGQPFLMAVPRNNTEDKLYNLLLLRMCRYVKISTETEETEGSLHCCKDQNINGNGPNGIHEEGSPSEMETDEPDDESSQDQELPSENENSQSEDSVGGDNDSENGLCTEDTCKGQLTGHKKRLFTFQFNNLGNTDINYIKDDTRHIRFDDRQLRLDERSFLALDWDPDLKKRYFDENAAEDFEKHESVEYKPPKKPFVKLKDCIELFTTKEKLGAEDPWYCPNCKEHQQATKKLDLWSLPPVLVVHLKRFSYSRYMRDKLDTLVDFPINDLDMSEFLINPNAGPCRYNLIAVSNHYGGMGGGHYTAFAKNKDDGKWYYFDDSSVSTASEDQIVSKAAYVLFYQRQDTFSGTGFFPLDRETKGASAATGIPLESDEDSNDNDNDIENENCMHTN
# Outline: as §1
# USP16 = USP16 (UniProt Q9Y5T5)
# Outline: as §1
# Sequence of UCHL1 (P09936 whole entry, looked up): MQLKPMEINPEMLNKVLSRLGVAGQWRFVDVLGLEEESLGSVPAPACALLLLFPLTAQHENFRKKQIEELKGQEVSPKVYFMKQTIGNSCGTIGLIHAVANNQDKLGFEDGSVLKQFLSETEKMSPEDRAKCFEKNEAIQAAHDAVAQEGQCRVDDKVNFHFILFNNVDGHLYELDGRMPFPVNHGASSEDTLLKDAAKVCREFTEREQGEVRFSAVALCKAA
# Sequence of USP10 (Q14694 whole entry): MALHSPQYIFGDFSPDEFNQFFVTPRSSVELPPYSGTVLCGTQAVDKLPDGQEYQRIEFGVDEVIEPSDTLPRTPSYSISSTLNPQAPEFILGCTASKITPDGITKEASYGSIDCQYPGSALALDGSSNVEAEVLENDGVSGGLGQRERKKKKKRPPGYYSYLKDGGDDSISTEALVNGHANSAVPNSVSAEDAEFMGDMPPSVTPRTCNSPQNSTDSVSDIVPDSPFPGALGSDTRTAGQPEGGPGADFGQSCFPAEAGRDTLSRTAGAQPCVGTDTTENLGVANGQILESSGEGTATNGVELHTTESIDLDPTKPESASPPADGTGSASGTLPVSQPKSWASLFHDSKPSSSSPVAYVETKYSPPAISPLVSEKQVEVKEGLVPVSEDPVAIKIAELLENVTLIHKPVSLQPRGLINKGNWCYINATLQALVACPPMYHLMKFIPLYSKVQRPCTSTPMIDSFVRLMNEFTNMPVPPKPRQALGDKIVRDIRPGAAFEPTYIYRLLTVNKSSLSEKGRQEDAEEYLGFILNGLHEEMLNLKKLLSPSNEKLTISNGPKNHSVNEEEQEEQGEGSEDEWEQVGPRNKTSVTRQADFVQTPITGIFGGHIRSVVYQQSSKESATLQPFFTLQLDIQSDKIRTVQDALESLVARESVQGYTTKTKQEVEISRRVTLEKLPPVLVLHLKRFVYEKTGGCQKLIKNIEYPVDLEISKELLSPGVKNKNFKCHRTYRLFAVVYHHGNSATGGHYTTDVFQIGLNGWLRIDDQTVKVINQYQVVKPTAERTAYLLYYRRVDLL
# Sequence of USP16 (Q9Y5T5 whole entry, looked up): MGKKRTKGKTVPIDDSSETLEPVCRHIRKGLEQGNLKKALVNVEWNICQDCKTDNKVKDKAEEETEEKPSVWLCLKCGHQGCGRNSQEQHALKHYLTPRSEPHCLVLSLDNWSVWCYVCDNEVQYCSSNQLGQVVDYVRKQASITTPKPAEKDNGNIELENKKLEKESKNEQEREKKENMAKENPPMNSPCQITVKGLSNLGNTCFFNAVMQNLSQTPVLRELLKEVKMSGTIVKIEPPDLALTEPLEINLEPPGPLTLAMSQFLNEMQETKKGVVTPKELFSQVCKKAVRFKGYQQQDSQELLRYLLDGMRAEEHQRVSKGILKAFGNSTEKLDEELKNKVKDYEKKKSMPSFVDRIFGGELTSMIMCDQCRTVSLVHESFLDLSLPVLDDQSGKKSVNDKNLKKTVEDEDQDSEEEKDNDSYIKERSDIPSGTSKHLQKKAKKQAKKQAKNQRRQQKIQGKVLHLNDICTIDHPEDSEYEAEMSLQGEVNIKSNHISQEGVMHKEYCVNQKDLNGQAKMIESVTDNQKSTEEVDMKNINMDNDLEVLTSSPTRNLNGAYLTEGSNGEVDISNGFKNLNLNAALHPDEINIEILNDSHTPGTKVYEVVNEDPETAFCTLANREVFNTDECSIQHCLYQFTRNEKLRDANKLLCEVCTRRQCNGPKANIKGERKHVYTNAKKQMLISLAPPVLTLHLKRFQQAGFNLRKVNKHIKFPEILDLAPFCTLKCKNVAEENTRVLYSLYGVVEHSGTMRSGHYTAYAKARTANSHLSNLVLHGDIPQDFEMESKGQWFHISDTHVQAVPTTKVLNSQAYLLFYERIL
smiles,measurement,setting,value
Cc1cccnc1NC(=O)C1CCN(C(=O)CCl)CC1.Cl,log2 ratio of Biotin-Ahx-Ub-VS probe labelling,OTUD6B,-0.127
same,log2 ratio of Biotin-Ahx-Ub-VS probe labelling,OTUD7B,-0.284
same,log2 ratio of Biotin-Ahx-Ub-VS probe labelling,PRPF8,-0.0508
same,log2 ratio of Biotin-Ahx-Ub-VS probe labelling,PSMD7,-0.189
same,log2 ratio of Biotin-Ahx-Ub-VS probe labelling,UCHL1,-1.33 (active)
same,log2 ratio of Biotin-Ahx-Ub-VS probe labelling,UCHL3,0.088
same,log2 ratio of Biotin-Ahx-Ub-VS probe labelling,UCHL5,-0.328
same,log2 ratio of Biotin-Ahx-Ub-VS probe labelling,USP10,-0.146
same,log2 ratio of Biotin-Ahx-Ub-VS probe labelling,USP15,-0.24
same,log2 ratio of Biotin-Ahx-Ub-VS probe labelling,USP16,0.018
